From PMC5540273 (PLoS ONE, 2017)

Columns and labels:
Conditions in all cases: concentration: 1 μM, replicates: in singlicate; n = 1
[1] = test system: RIPK2
[2] = test system: RIPK4
[3] = test system: RIPK5
[4] = test system: ROCK1
[5] = test system: ROCK2
[6] = test system: ROS1
[7] = test system: RPS6KA4(Kin.Dom.1-N-terminal)
[8] = test system: RPS6KA4(Kin.Dom.2-C-terminal)
[9] = test system: RPS6KA5(Kin.Dom.1-N-terminal)
[10] = test system: RPS6KA5(Kin.Dom.2-C-terminal)
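Further: KINOMEscan kinase panel screen.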

Row | Structure (SMILES) | %Inh [1] | %Inh [2] | %Inh [3] | %Inh [4] | %Inh [5] | %Inh [6] | %Inh [7] | %Inh [8] | %Inh [9] | %Inh [10]
1 | CCC(=O)c1c(-c2ccccc2)c2cc(Cl)ccc2c(=O)n1Cc1cc(S(C)(=O)=O)n(CC(N)=O)n1 | 0% | 0% | 0% | 0% | 0% | 0% | 0% | 0% | 30% | 22%
2 | Cl.NS(=O)(=O)c1cccc(Nc2cc(-c3ccc(F)cc3)n[nH]2)c1 [GW824645] | 0% | 15% | 22% | 0% | 18% | 11% | 17% | 0% | 0% | 3%
3 | Fc1cccc(CSc2nnc(-c3ccc4c(c3)CCO4)o2)c1 | 12% | 0% | 0% | 12% | 0% | 0% | 0% | 4% | 16% | 9%
4 | COc1ccc(-c2cc3c(C)nc(N)nc3n([C@H]3CC[C@H](O)CC3)c2=O)cn1 | 0% | 0% | 0% | 0% | 0% | 0% | 5% | 0% | 0% | 0%
5 | CN(C)c1cc(-c2ccc3c(N)n[nH]c3c2)nc(N)n1 [GSK2219329] | 0% | 15% | 0% | 0% | 0% | 10% | 8% | 0% | 18% | 0%
6 | COC(=O)c1c(-c2ccccc2)c2cc(Br)ccc2c(=O)n1Cc1ccc(S(C)(=O)=O)cc1 | 0% | 46% | 20% | 23% | 0% | 0% | 0% | 21% | 24% | 3%
7 | CCCC(=O)Nc1n[nH]c2ncc(-c3cccc4ccccc34)cc12 [SB-642057] | 28% | 36% | 10% | 0% | 3% | 0% | 14% | 0% | 16% | 0%
8 | Cc1nnc(-c2ccc(C)c(-c3ccc(C(=O)O)cc3)c2)o1 [GW608005] | 0% | 9% | 0% | 0% | 0% | 0% | 0% | 0% | 9% | 0%
9 | CCC(=O)c1c(-c2ccccc2)c2cc(Cl)ccc2c(=O)n1Cc1cc(S(C)(=O)=O)n(CCC(C)(C)O)n1 | 14% | 0% | 3% | 16% | 0% | 14% | 3% | 12% | 20% | 1%
10 | COC(=O)c1c(-c2ccccc2)c2cc(C)ccc2c(=O)n1Cc1ccccc1 | 0% | 0% | 0% | 0% | 0% | 0% | 0% | 0% | 10% | 0%
11 | COc1ccc(CNC(=O)NC2CCN(c3ccnc(Nc4ccc(F)cc4)n3)C2)cc1 (stereo not shown) [GSK1379706] | 19% | 0% | 15% | 29% | 27% | 12% | 0% | 0% | 13% | 27%
12 | CN1C(=O)C(Nc2ccccc2)=C(c2ccccc2)C1=O [SB-300079] | 0% | 5% | 25% | 7% | 43% | 0% | 8% | 0% | 0% | 9%
13 | CCc1ccc(-c2ccc3c(c2)-c2nn(C)cc2S(=O)(=O)N3C)cc1 | 0% | 0% | 0% | 0% | 0% | 0% | 0% | 0% | 0% | 0%
14 | Cc1nnc(-c2ccc3ncn(-c4ccc(S(C)=O)cc4)c3c2)o1 (stereo not shown) | 19% | 0% | 0% | 0% | 16% | 0% | 0% | 0% | 3% | 4%
15 | COc1cc2nccc(Nc3ccc(OCc4ccc(NC(C)=O)cc4)cc3)c2cc1OC.Cl [GW440135] | 61% | 0% | 0% | 13% | 6% | 0% | 0% | 0% | 0% | 12%
16 | Nc1ncnc2c1ncn2-c1cccc2ccccc12 [SKF-97184] | 7% | 8% | 5% | 67% | 0% | 0% | 10% | 0% | 10% | 2%
17 | O=C(NCCNc1ccnc(Nc2ccc(F)cc2)n1)Nc1ccc2c(c1)OCO2 [GSK1379882] | 0% | 11% | 0% | 0% | 0% | 0% | 0% | 0% | 9% | 10%

Row | Structure (SMILES) | %Inh [1] | %Inh [2] | %Inh [3] | %Inh [4] | %Inh [5] | %Inh [6] | %Inh [7] | %Inh [8] | %Inh [9] | %Inh [10]
18 | Nc1nccc2scc(-c3ccc4c(c3)CCN4C(=O)Cc3ccccc3)c12 [GSK2576924] | 58% | 3% | 12% | 0% | 38% | 18% | 13% | 0% | 25% | 14%
19 | O=C1NC(=O)C(c2ccccc2)=C1Nc1cccc(O)c1 [SB-390534] | 8% | 1% | 26% | 0% | 0% | 24% | 0% | 7% | 0% | 0%
20 | Cc1ccc(Oc2ccc(Nc3ncnc4cc[nH]c34)cc2C)cn1 | 8% | 36% | 14% | 0% | 0% | 11% | 0% | 1% | 16% | 2%
21 | CCC(=O)c1c(-c2ccccc2)c2cc(Cl)ccc2c(=O)n1Cc1ccc(C(=O)O)cc1 | 0% | 0% | 5% | 0% | 0% | 0% | 0% | 7% | 0% | 0%
22 | CCC(=O)c1c(-c2ccccc2)c2cc(Cl)ccc2c(=O)n1Cc1cc(S(C)(=O)=O)n(CC(F)F)n1 | 2% | 0% | 18% | 0% | 0% | 0% | 0% | 0% | 0% | 0%
23 | CC(C)(C)c1ccc(C(=O)Nc2cn3cc(-c4ccccc4)ccc3n2)cc1 | 16% | 0% | 2% | 0% | 63% | 0% | 6% | 0% | 0% | 18%
24 | Nc1n[nH]c2nnc(-c3ccccc3)c(-c3ccccc3)c12 [GW554060] | 0% | 0% | 0% | 31% | 31% | 14% | 10% | 0% | 12% | 0%
25 | Nc1ncnc2c1ncn2-c1ccc(Cl)cc1 [AH2635] | 2% | 2% | 0% | 30% | 0% | 23% | 20% | 0% | 0% | 8%
26 | COc1cc2ncn(-c3cc(OCCCc4ccccc4)c(C(N)=O)s3)c2cc1OC [GSK205189] | 20% | 0% | 0% | 0% | 0% | 13% | 5% | 0% | 0% | 0%
27 | FC(F)(F)c1ccc(-c2ncn(CCCN3CCOCC3)c2-c2ccncc2)cc1 [SB-217780] | 0% | 61% | 0% | 27% | 0% | 0% | 1% | 11% | 0% | 0%
28 | COc1cc(Nc2nccc(N3CCC(NC(=O)C4COc5ccccc5O4)C3)n2)cc(OC)c1OC (stereo not shown) [GSK1379761] | 0% | 0% | 0% | 26% | 37% | 54% | 0% | 0% | 0% | 0%
29 | Cc1ccccc1COc1cc(-n2cnc3cc(Cl)ccc32)sc1C(N)=O [GW813349] | 12% | 15% | 0% | 8% | 6% | 0% | 10% | 22% | 0% | 5%
30 | COc1cccc(C2=C(Nc3cccc(C(=O)O)c3)C(=O)NC2=O)c1 [SB-390770] | 7% | 0% | 0% | 25% | 7% | 32% | 0% | 0% | 32% | 0%
31 | COc1ccc(-c2cc3c(C)nc(N)nc3n([C@H]3CC[C@H](OCCO)CC3)c2=O)cn1 | 0% | 0% | 0% | 0% | 0% | 9% | 0% | 0% | 0% | 0%
32 | Nc1nc(N)c2nc(-c3ccccc3)[nH]c2n1 [SKF-12778] | 10% | 66% | 0% | 26% | 24% | 10% | 11% | 0% | 9% | 0%
33 | O=c1cc(N2CCOCC2)nc2n(Cc3ccc(F)c(Cl)c3)ccn12 [GSK2297099] | 0% | 27% | 0% | 0% | 0% | 0% | 4% | 0% | 16% | 27%
34 | COc1cc(Nc2ccnc3ccc(C(F)(F)F)cc23)cc(OC)c1OC [GW577382] | 64% | 1% | 0% | 0% | 15% | 9% | 10% | 0% | 6% | 13%
